Measurements published in PubChem BioAssay AID1159580 (chemical genetic matrix, 2015).
Where “and” joins values, the source holds several entries; their conditions need not be identical. Equal entries are not always repeated. In all, about 5,500 compounds went through this assay and about 2,000 (36%) were called active. About 18% were inconclusive and are not listed. Rule as the data show it: active = normalized growth mostly below about 0.91 (no sharp cut-off); inconclusive = no clear call, values can overlap the other calls; inactive = mostly above about 0.92. The list shows a part of the results.

Experiment: chemical genetic growth profiling, strain panel (AID 1159580);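 also: tested at 20 µM; growth read once vehicle control cultures reached saturation at 30 °C; 1 = growth at the plate median or of vehicle wells; lower values mean less growth of the strain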
Settings: S. cerevisiae deletion strains, growth OD

Measured: normalized growth

OCCN(CCO)c1nc(N2CCCCC2)c2nc(N(CCO)CCO)nc(N3CCCCC3)c2n1
active: locus YDR195W, strain ref2 0.135
inactive: locus YAL013W, strain DEP1, active compounds read low 1.02 | locus YAL021C, strain ccr4, active compounds read low 0.962 | locus YAL026C, strain drs2, active compounds read low 0.964 | locus YAL030W, strain snc1, active compounds read low 0.992 | locus YAL040C, strain CLN3, active compounds read low 0.999 | locus YBL061C, strain skt5, active compounds read low 0.992 | locus YBR009C, strain hhf1, active compounds read low 0.981 | locus YBR021W, strain FUR4, active compounds read low 0.956 | locus YBR023C, strain chs3, active compounds read low 1 | locus YBR171W, strain sec66, active compounds read low 0.994 | locus YBR229C, strain ROT2, active compounds read low 1.01 | locus YBR231C, strain swc5, active compounds read low 0.944 | locus YBR279W, strain paf1, active compounds read low 0.986 | locus YCL011C, strain gbp2, active compounds read low 0.998 | locus YCL016C, strain dcc1, active compounds read low 1.03 | locus YCL029C, strain bik1, active compounds read low 1.01 | locus YCL061C, strain MRC1 (second series), active compounds read low 1 | locus YCL061C, strain MRC1, active compounds read low 1 | locus YCL069W, strain vba3, active compounds read low 0.97 | locus YCR088W, strain abp1, active compounds read low 0.989 | locus YDL005C, strain med2, active compounds read low 0.978 | locus YDL035C, strain GPR1, active compounds read low 1.01 | locus YDL040C, strain nat1, active compounds read low 0.976 | locus YDL074C, strain BRE1, active compounds read low 0.979 | locus YDL101C, strain DUN1, active compounds read low 1 | locus YDL134C, strain PPH21, active compounds read low 1 | locus YDL185W, strain tfp1, active compounds read low 0.995 | locus YDL192W, strain arf1, active compounds read low 0.999 | locus YDR001C, strain nth1, active compounds read low 0.993 | locus YDR069C, strain doa4, active compounds read low 0.969 | locus YDR101C, strain arx1, active compounds read low 0.99 | locus YDR137W, strain rgp1, active compounds read low 1.01 | locus YDR150W, strain NUM1, active compounds read low 1.01 | locus YDR159W, strain sac3, active compounds read low 0.937 | locus YDR162C, strain NBP2, active compounds read low 1 | locus YDR297W, strain sur2, active compounds read low 0.997 | locus YDR318W, strain mcm21, active compounds read low 0.996 | locus YDR334W, strain swr1, active compounds read low 0.974 | locus YDR335W, strain msn5, active compounds read low 0.988 | locus YDR363W, strain ESC2, active compounds read low 1.03 | locus YDR388W, active compounds read low 0.998 | locus YDR392W, strain spt3, active compounds read low 0.898 | locus YDR502C, strain sam2, active compounds read low 1.01 | locus YEL003W, strain gim4, active compounds read low 0.964 | locus YEL037C, strain rad23, active compounds read low 0.965 | locus YEL061C, strain CIN8 (second series), active compounds read low 0.976 | locus YEL061C, strain CIN8, active compounds read low 1.01 | locus YER002W, strain NOP16, active compounds read low 1 | locus YER015W, strain faa2, active compounds read low 0.978 | locus YER016W, strain bim1, active compounds read low 0.976 | locus YER110C, active compounds read low 1 | locus YER111C, strain swi4, active compounds read low 0.971 | locus YER155C, strain BEM2 (second series), active compounds read low 0.992 | locus YER155C, strain BEM2, active compounds read low 1.01 | locus YER167W, strain BCK2, active compounds read low 1.02 | locus YFR010W, strain ubp6, active compounds read low 0.956 | locus YGL078C, strain dbp3, active compounds read low 1 | locus YGL086W, strain mad1, active compounds read low 0.998 | locus YGL167C, strain pmr1, active compounds read low 0.987 | locus YGL173C, strain kem1, active compounds read low 0.982 | locus YGL227W, strain vid30, active compounds read low 0.989 | locus YGL240W, strain doc1, active compounds read low 0.979 | locus YGL248W, strain PDE1, active compounds read low 1.01 | locus YGL253W, strain hxk2, active compounds read low 0.956 | locus YGR135W, strain pre9, active compounds read low 0.993 | locus YGR229C, strain SMI1, active compounds read low 0.996 | locus YGR252W, strain gcn5, active compounds read low 0.931 | locus YHR013C, strain ard1, active compounds read low 0.988 | locus YHR027C, strain rpn1, active compounds read low 0.984 | locus YHR030C, strain SLT2, active compounds read low 1.01 | locus YHR079C, strain IRE1 (second series), active compounds read low 0.994 | locus YHR079C, strain IRE1, active compounds read low 1.1 | locus YHR094C, strain hxt1, active compounds read low 0.998 | locus YHR129C, strain ARP1, active compounds read low 1.01 | locus YHR142W, strain chs7, active compounds read low 0.97 | locus YHR200W, strain rpn10, active compounds read low 1 | locus YIL066C, strain RNR3, active compounds read low 1.02 | locus YIL073C, strain SPO22, active compounds read low 1.01 | locus YIL125W, strain kgd1, active compounds read low 1 | locus YIR030C, strain dcg1, active compounds read low 0.995 | locus YJL092W, strain hpr5, active compounds read low 0.979 | locus YJL095W, strain BCK1 (second series), active compounds read low 0.997 | locus YJL095W, strain BCK1, active compounds read low 0.988 and 1.01 | locus YJL115W, strain asf1, active compounds read low 0.99 | locus YJL129C, strain trk1, active compounds read low 0.95 | locus YJL134W, strain LCB3, active compounds read low 1 | locus YJL154C, strain vps35, active compounds read low 0.992 | locus YJL164C, strain tpk1, active compounds read low 0.975 | locus YJL166W, strain qcr8, active compounds read low 1.01 | locus YJL168C, strain set2, active compounds read low 0.991 | locus YJL187C, strain SWE1 (second series), active compounds read low 1 | locus YJL187C, strain SWE1, active compounds read low 0.989 | locus YJR043C, strain POL32, active compounds read low 1.01
